HT1080-NT tox – kills 2HG-producing HT-1080-NT fibrosarcoma cells; HT-1080-NT fibrosarcoma viability, CellTiter-Glo ATP luminescence, 48 h; Potency, µM (top dose mostly 46.1 µM), inactives show at the highest dose activity, negative = less viability, most hits filed as cytotoxic; hit rate 1.6% among 360,000; AID 686970;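 further: NT is the 2HG producing partner of a matched IDH1 knockdown line; 0% = DMSO-treated cells and -100% = media-only wells without cells; nearly all actives have a fitted effect of over 55% in size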
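HT-1080-NT; 750 cells/well; 5% FBS RPMI; 48 h compound, 37 degrees C; CellTiter-Glo luminescence; curve fitting and curve-class assignment.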
DT40 TDP1 CPT – DT40-hTDP1 cell growth loss with CPT; Potency, µM (highest dose often 46.2 µM), for the others: at the highest dose activity change, negative = growth inhibition, actives largely listed as inhibitors; chicken DT40 Tdp1-/-;hTDP1 cells + 20 nM CPT, ATP luminescence, 48 h; hit rate 12% among 420,000; AID 686979; further: nearly all actives have a fitted effect of over 55% in size
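Cell growth measured by CellTiter-Glo luminescence after a minimum 48 h, 37 C compound exposure with 20 nM CPT in Tdp1-knockout DT40 cells stably expressing hTDP1, seeded 400/well; qHTS titration format.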
HT1080 IDH1KD tx – HT-1080 IDH1 knockdown cell toxicity (counter line) | Potency, µM (highest dose often 46.1 µM), inactives show at the top dose activity, negative = toxicity, usual class: cytotoxic | hit rate 2% among 360,000 | HT-1080 IDH1 knockdown viability, ATP luminescence, 48 h | AID 686971;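 further: 0% = DMSO wells and -100% = cell-free medium wells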
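Cytotoxicity counter-line: IDH1KD HT-1080, 48 h, CellTiter-Glo. Curves classed by r2, magnitude and activity.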
KB-3-1 tox – kills parental KB-3-1 adenocarcinoma cells; KB-3-1 viability, CellTiter-Glo ATP luminescence, 72 h; Potency, µM (titrated, usually from 46.1 µM), actives largely listed as cytotoxic; hit rate 1.4% among 400,000; AID 1347075; further: nearly all actives have a fitted effect of over 60% in size
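Viability of parental KB-3-1 cells, measured by CellTiter-Glo luminescence, followed a 72 h incubation at 37 °C with pinned compounds in phenol-red-free DMEM containing 10% FBS.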
DT40 TDP1 no CPT – qHTS for Inhibitors of human tyrosyl-DNA phosphodiesterase 1 (TDP1): qHTS in cells in absence of CPT; DT40 Tdp1-/- hTDP1 cells, no CPT, ATP luminescence, 48 h; Potency, µM (doses to about 46.2 µM), inactives show top-dose activity change, negative = growth inhibition, most hits filed as inhibitors; hit rate 15% among 420,000; further: nearly all actives have a fitted effect of over 55% in size
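Cells were dispensed at 400 per well, compounds added by pin tool, plates incubated ≥48 hr at 37 °C, then CellTiter-Glo added for 30 min at room temperature before luminescence reading. Line: DT40 Tdp1-/- complemented with hTDP1; camptothecin omitted.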
KB-V1 cytotox – KB-V1 MDR subline cytotoxicity | Potency, µM (highest dose often 46.1 µM), most hits filed as cytotoxic | AID 1347076 | KB-V1 MDR cells viability, CellTiter-Glo, 72 h | hit rate 3.4% among 400,000; further: nearly all actives have a fitted effect of over 60% in size
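Compound-treated KB-V1 multidrug-resistant cells, 72 h, 37 degrees C; viability by CellTiter-Glo. Fitted qHTS curves give the values.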
Active calls of the source: *; i = inactive; ? = inconclusive; · = not tested or not shown; [ ] = dose if it differs, or a comment. A selection: hits, their analogues and other compounds. The true share with any hit is near 19%. The call rests on the fitted dose curve; in most records, active means well fitted curve in the direction sought with a large enough effect; inconclusive means small, poorly fitted or top-dose-only effect, or another doubt; inactive means no such curve, though single readings can be large; an effect the other way counts as inactive or inconclusive. Unless noted, on the % scale 0 is the no-effect control and ±100 the full control effect; potency means the concentration at half of the fitted maximal effect.

SMILES | HT1080-NT tox | DT40 TDP1 CPT | HT1080 IDH1KD tx | KB-3-1 tox | DT40 TDP1 no CPT | KB-V1 cytotox
O=C(NCCN1C(=O)S/C(=C\c2ccc(OC(F)F)cc2)C1=O)C1=COCCO1 | ? | 8.2µM* | ? | ? | 7.31µM* | ?
Nc1ccccc1C#CC(=O)c1ccccc1 | ? | 1.3µM* | ? | ? | ? | i
CCOC(=O)C1=C(C)N(C)C(C)=C(C(=O)OCC)C1c1ccsc1 | -1.6% | ? | 0.1% | i | 14.6µM* | ?
O=C(CSc1nc2ccccc2c(=O)n1Cc1ccco1)NCc1ccco1 | -8.1% | ? | 8.5%[9.24 µM] | i | ? | i
Cc1ccc(CN2CC[C@H]3C=CCc4cccc(c43)C2)cc1 | 3.7% | ? | -0.9% | i | 20.6µM* | i
N#C/C(=C\c1ccc(O)c(O)c1)C(=O)NCCc1ccccc1 | 24.4% | ? | 19.7% | i | ? | ?
CC1CCN(C(=O)CSc2nnc(CNC(=O)c3ccc(F)cc3)o2)CC1 | 4.8% | 0.9% | -1.7% | i | -15.0% | i
CCC(Oc1ccccc1)C(=O)Nc1ccsc1C(=O)OC (configuration not stated) | -6.3% | ? | -6.0% | i | ? | i
CCN(CC)C(=O)CSc1nc2c(sc(=S)n2CC)c(=O)n1-c1ccccc1 | -7.7% | -18.2% | 3.6% | ? | -29.8% | ?
CC(=O)Nc1ccc2nc(-c3cccs3)[nH]c2c1 | -3.5% | -9.6% | -6.4% | i | -18.2% | i
COc1ccc(C)cc1N(C(=O)c1cccc(F)c1)c1nc2ccccc2s1 | 1.9% | -10.3% | 1.5% | i | -27.0% | i
COc1ccc2c(c1)c(=O)c(C(=O)c1ccc(C)c(C)c1)cn2CC(=O)Nc1ccc2c(c1)OCCO2 | · | -22.7% | · | i | ? | ?
O=C(NCCc1ccccc1C(F)(F)F)c1cc(COc2ccccc2)on1 | -6.3% | 16.4µM* | -3.8% | i | 16.4µM* | i
CCCCSc1nc(C)cc(SCC(=O)N/N=C/c2cccc(OC)c2O)n1 | ? | 1.46µM* | ? | ? | 1.3µM* | i
COc1ccccc1CNC(=O)c1ccc(-c2ccccc2C(F)(F)F)o1 | -21.3% | 20.6µM* | -16.7% | i | 20.6µM* | i
O=C(Nc1ccc(Cc2ccncc2)cc1)C1CCC(N2C(=O)C3CC=CCC3C2=O)CC1 (configuration not stated) | -25.0% | 20.6µM* | -20.6% | i | 15.8µM* | 14.6µM*
COc1ccc(F)cc1-c1cc(C(=O)NCc2cc(C(F)(F)F)cc(C(F)(F)F)c2)[nH]n1 | -13.8% | 18.4µM* | ? | i | ? | i
CCOC(=O)c1nc(Nc2ccc(N3CCOCC3)cc2)c2ccccc2n1 | 3.4% | ? | 1.7% | i | ? | i
COc1ccc(-n2nc3ccc(NC(=O)c4cc5ccccc5o4)cc3n2)cc1Cl | · | ? | · | i | ? | i
Cc1ccc(-n2c(C)c3c(C)nnc(C)c3c2C)cc1C | -5.4% | 14.6µM* | -25.3% | ? | 14.6µM* | i
COC(=O)c1ccc(Nc2cc(C)nc3ccc(C)cc23)cc1 | 20.6µM* | 14.6µM* | 23.1µM* | 6.51µM* | 20.6µM* | ?
COc1ccc(-c2nc3ccccc3n3c(-c4ccccc4)c4c(=O)n(C)c(=O)n(C)c4c23)cc1 | · | 0.6% | · | i | -18.9% | i
Cc1ccccc1S(=O)(=O)N1C(c2ccc(Cl)c(Cl)c2)CC=C(C(=O)O)C1c1cccc(Br)c1 (configuration not stated) | ? | ? | ? | i | ? | i
CC(C)C(=O)N1CCCC1(C)C(=O)Nc1ccc2c(c1)OCO2 (configuration not stated) | 24.9% | 3.1% | 0.0% | i | 1.4% | i
COc1cccc(CNC(=O)[C@@H]2CCCN2C(=O)[C@H]2CCCCN2C(=O)c2cccc(Cl)c2)c1 | 5.7% | 5.7% | -17.7% | i | ? | i
SMILES | HT1080-NT tox | DT40 TDP1 CPT | HT1080 IDH1KD tx | KB-3-1 tox | DT40 TDP1 no CPT | KB-V1 cytotox
Cc1ccc(-n2c(O)c(C=NCc3ccccn3)c3ccccc3c2=O)cc1C | -26.0% | 8.2µM* | ? | i | 25.9µM* | i
COCCN(C(=O)c1ccccc1F)c1nnc(-c2ccc(OC)cc2)s1 | -9.2% | ? | 0.2% | i | ? | i
COc1ccc(C(=O)Nc2ccc(N3CCN(Cc4ccccc4)CC3)cc2)cc1 | -1.1% | -13.9% | 15.8% | i | -16.6% | i
Cc1nc(-c2cccc(NC(=O)Cc3ccccc3)c2)cs1 | 1.8% | 3.3% | -3.1% | i | ? | 16.4µM*
CC(=O)c1c(C)oc2ccc(NS(=O)(=O)c3ccc(F)cc3C)cc12 | -5.5% | 23.1µM* | 3.1% | i | 18.4µM* | 10.3µM*
COc1ccc2[nH]c3c(c2c1)CCN1C(=O)C(CC(=O)NCc2ccco2)C[C@H](C(=O)N2CCOCC2)[C@@]31C (some centres not stated) | 11.9% | 0.8% | 2.6% | i | -2.9% | i
COc1cccc(NC(=O)CSC2=C(C#N)C(c3ccco3)C3=C(CCCC3=O)N2)c1 (configuration not stated) | 9.2µM* | 3.5% | 7.31µM* | ? | -12.7% | ?
Cc1onc(-c2ccccc2)c1C(=O)N1CCCN(C(=O)c2c(-c3ccccc3)noc2C)CC1 | -6.6% | -23.1% | 6.3% | i | -28.9% | ?
Cc1ccccc1C(=O)NC(=S)N(C)CCc1ccccn1 | 9.5% | 5.3% | ? | i | -1.7% | i
O=C(CCl)N(Cc1ccccc1)c1ccccc1 | 10.3µM* | 5.17µM* | 16.4µM* | ? | 5.8µM* | i
O=C1CCCc2c1[nH]c1ccc(CN3CCCCC3)cc21 | ? | 16.4µM* | 10µM* | i | ? | ?
COc1ccc(C)cc1NC(=O)c1sc2nc(C)nc(N3CCOCC3)c2c1C | -1.4% | 5.5% | 6.2% | i | ? | i
N#CC(=C=[N-])c1nc2ccccc2nc1-[n+]1cccc(NC(=O)c2cccs2)c1 | -2.6% | 5.8µM* | 5.0% | i | 6.51µM* | ?
CCc1nc2ccc(C(=O)NCCNC(C)=O)cn2c1N(C)CCCc1ccccc1 | 14.2% | -24.7% | 24.3% | i | ? | i

Screens: PubChem, National Center for Advancing Translational Sciences (NCATS)
